Data from paper PMC5700166.
Changes are numbered by the printed parent chain.

Key:
Assay in all cases: protein-binding microarray (PBM); PBM: ~300 nM protein, 6 mM HEPES pH 7.8, 80 mM KCl, 0.5 mM EDTA, 0.5 mM EGTA, 6% glycerol, 35 ng/ul poly-dIdC, 1% milk, 1 h, room temperature; Ap Aiptasia and Nv Nematostella (sea anemones) / Co Capsaspora / Aq Amphimedon (sponge) / Dm Drosophila / Hu human; RHD is the Rel homology domain; high values mean tight binding
Settings in all cases: dsDNA, one strand shown
[1] = target: T1, GST-Ap-NF-kB RHD (Exaiptasia pallida (Aiptasia), UniProt A0A913YAJ5 2-422)
T1 sequence: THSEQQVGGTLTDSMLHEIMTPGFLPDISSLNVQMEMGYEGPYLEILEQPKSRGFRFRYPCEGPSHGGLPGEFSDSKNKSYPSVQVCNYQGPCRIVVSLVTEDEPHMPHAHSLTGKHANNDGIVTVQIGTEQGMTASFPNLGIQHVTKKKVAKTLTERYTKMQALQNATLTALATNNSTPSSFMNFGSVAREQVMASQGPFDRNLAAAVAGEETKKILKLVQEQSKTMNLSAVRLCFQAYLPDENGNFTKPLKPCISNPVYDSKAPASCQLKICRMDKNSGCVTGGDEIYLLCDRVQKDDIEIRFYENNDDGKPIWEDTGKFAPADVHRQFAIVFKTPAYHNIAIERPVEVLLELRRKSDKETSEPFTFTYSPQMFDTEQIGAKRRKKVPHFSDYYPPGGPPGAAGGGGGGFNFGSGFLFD

[2] = target: T2, GST-Nv-NF-kB (Cys allele) (Nematostella vectensis, UniProt E5G601 2-411)
T2 sequence: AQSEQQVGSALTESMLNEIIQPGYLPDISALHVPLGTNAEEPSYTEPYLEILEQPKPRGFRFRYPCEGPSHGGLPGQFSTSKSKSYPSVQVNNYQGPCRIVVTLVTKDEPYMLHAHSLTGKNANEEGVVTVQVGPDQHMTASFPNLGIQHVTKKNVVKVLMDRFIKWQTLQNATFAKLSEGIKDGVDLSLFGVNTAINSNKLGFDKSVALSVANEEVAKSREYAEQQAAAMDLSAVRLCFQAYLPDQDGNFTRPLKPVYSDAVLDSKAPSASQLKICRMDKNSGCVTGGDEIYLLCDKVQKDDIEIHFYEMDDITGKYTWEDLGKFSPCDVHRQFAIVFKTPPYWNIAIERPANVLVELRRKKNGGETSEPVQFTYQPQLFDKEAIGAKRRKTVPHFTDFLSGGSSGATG

[3] = target: T3, GST-Nv-NF-kB (Ser allele) (Nematostella vectensis, UniProt A7UNT2 2-411)
T3 sequence: T2 sequence with Q21R, C66S, S207N, E215Q, V217A, E225K, A268E, D399E

[4] = target: T4, GST-Co-NF-kB (Capsaspora owczarzaki, UniProt F1ARL5 200-546)
T4 sequence: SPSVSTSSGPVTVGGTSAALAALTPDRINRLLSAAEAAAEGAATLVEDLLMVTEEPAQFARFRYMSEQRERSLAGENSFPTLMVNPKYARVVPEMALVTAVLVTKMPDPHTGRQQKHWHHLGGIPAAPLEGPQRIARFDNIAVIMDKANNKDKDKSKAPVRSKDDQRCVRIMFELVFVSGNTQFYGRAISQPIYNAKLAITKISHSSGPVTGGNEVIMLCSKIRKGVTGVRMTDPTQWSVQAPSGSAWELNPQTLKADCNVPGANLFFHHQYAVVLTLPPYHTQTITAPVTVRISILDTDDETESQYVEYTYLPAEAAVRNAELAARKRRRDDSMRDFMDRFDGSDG

[5] = target: T5, GST-Dm-Relish (Drosophila melanogaster, UniProt Q94527 99-473)
T5 sequence: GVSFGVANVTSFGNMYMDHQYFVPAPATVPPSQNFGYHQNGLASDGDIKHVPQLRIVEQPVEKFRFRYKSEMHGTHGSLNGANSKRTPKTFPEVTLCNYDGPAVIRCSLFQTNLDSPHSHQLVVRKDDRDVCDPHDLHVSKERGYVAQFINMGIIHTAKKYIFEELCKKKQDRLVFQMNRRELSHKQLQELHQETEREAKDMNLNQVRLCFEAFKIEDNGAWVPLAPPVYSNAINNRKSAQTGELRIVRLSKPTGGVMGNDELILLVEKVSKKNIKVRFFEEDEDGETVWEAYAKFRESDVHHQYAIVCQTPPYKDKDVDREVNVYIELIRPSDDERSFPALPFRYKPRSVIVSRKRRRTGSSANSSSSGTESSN

[6] = target: T6, GST-Aq-NF-kB (Amphimedon queenslandica, UniProt A9Y5G7 2-389)
T6 sequence: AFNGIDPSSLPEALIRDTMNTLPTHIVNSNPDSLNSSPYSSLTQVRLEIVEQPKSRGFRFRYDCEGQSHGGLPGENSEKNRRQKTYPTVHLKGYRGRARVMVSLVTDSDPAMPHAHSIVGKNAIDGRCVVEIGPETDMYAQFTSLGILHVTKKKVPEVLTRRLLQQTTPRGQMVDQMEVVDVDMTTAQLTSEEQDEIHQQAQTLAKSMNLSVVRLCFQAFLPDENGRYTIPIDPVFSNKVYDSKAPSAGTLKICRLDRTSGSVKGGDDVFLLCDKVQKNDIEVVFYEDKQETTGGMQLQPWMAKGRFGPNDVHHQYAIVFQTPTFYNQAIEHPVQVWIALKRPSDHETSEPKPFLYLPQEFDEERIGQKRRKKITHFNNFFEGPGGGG

[7] = target: GST-Hu-p50 (Homo sapiens, UniProt P19838 7-356)
Chain of GST-Hu-p50 (P19838 7-356): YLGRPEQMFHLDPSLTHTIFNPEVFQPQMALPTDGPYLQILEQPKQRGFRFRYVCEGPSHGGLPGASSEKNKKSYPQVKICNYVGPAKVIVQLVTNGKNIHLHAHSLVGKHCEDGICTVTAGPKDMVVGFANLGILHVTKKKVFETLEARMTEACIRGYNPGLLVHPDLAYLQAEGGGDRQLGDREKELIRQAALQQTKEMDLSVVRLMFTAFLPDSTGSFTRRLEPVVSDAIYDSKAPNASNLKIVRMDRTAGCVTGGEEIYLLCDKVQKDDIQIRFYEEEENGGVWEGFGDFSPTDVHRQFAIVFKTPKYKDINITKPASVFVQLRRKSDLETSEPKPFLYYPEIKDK

Row | Sequence | binding signal [1] [z-score] | binding signal [2] [z-score] | binding signal [3] [z-score] | binding signal [4] [z-score] | binding signal [5] [z-score] | binding signal [6] [z-score] | binding signal [7] [z-score]
1 | CCGATTAACATCACTATTTCCCCTGATGTTAATCGGGTCTTGATTCGCTTGACGCTGCTG | 6.35 | 7.42 | 9.8 | 8.77 | 3.62 | 4.85 | 6.08
2 | CCGATTAACATCAGGGGGAACCCTGATGTTAATCGGGTCTTGATTCGCTTGACGCTGCTG | 8.64 | 7.75 | 7.25 | 8.49 | 9.93 | 8.13 | 6.39
3 | CCGATTAACATCAGGATTTCCCATGATGTTAATCGGGTCTTGATTCGCTTGACGCTGCTG | 3.95 | 5.23 | 4.48 | 3.18 | 5.84 | 5.27 | 3.73
4 | CCGATTAACATCACAATTCCCCCTGATGTTAATCGGGTCTTGATTCGCTTGACGCTGCTG | 7.95 | 8.27 | 9.39 | 8.14 | 5.44 | 6.33 | 7
5 | CCGATTAACATCAGGGAAAGCACTGATGTTAATCGGGTCTTGATTCGCTTGACGCTGCTG | 3.61 | 4.73 | 3.86 | 2.69 | 6.76 | 6.5 | 3.98
6 | CCGATTAACATCAAGACTTCCCCTGATGTTAATCGGGTCTTGATTCGCTTGACGCTGCTG | 6.45 | 7.56 | 7.93 | 5.12 | 7.71 | 6.38 | 5.95
7 | CCGATTAACATCAAAGATTCCCCTGATGTTAATCGGGTCTTGATTCGCTTGACGCTGCTG | 8.13 | 10.5 | 11.7 | 8.45 | 7.42 | 7.27 | 6.66
8 | CCGATTAACATCACGGAACCCCCTGATGTTAATCGGGTCTTGATTCGCTTGACGCTGCTG | 7.51 | 4.89 | 6.13 | 2.13 | 9.21 | 5.54 | 5.79
9 | CCGATTAACATCACAGTCCCCCCTGATGTTAATCGGGTCTTGATTCGCTTGACGCTGCTG | 5.98 | 5.07 | 5.18 | 5.62 | 4.6 | 4.63 | 4.33
10 | CCGATTAACATCAGAGCTCCCCCTGATGTTAATCGGGTCTTGATTCGCTTGACGCTGCTG | 5.05 | 4.31 | 4.32 | 5.45 | 1.98 | 3.98 | 4.94
11 | CCGATTAACATCACACTTTCCCCTGATGTTAATCGGGTCTTGATTCGCTTGACGCTGCTG | 6.32 | 6.92 | 8.7 | 7.06 | 2.75 | 4.81 | 5.3
12 | CCGATTAACATCAGAGAATTCCCTGATGTTAATCGGGTCTTGATTCGCTTGACGCTGCTG | 5.32 | 7.57 | 7.07 | 2.8 | 4.51 | 6.73 | 5.27
